Rab9 prom act – Rab9 promoter activation. Huh7 Rab9 promoter-luciferase reporter, luminescence, 24 h. Potency, µM (titrated, usually from 9.22 µM), most hits filed as activators. 320,000 tested, 2.8% active; further: nearly all actives have a fitted effect of over 60% in size
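Using Huh7 cells stably transfected with Rab9 promoter–luciferase, compounds were incubated 24 h at 37 °C, 5% CO2; luciferase luminescence was read 10 min after reagent addition.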
FLuc modulator – counter-screen for miR-21 project: firefly luciferase inhibitors or activators; P08659; purified FLuc, Km substrates, luminescence inhibition; Potency, µM (series often up to 57.5 µM), usual class: inhibitors; AID 588342; 360,000 tested, 6.9% active; further: nearly all actives have a fitted effect of over 55% in size
Target sequence (P08659 whole entry, looked up): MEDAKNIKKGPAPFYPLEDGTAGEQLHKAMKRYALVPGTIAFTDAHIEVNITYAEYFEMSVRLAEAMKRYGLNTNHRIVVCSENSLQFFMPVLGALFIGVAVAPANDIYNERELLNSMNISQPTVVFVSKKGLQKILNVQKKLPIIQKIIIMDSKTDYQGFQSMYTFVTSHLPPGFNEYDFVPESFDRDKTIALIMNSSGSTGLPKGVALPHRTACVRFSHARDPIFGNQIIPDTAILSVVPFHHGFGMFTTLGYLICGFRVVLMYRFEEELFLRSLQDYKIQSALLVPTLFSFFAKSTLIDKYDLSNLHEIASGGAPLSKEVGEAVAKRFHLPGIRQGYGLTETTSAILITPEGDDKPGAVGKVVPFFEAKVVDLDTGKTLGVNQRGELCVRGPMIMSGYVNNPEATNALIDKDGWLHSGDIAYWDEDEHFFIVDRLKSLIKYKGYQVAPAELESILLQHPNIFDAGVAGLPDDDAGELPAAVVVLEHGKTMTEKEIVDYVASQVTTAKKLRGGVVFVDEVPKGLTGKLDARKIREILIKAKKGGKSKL
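Purified P. pyralis luciferase (10nM final) with 10uM D-luciferin and 10uM ATP (Km levels) in 50mM Tris acetate pH 7.5, 10mM Mg acetate, 0.01% Tween-20, 0.05% BSA; qHTS 6-point titration, ~60 µM downward; luminescence read.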
Luc counter – blocks Kinase-Glo luciferase, a counter-screen artifact | Kinase-Glo luciferase, ATP luminescence, 8 min | AID 1379 | Potency, µM (top dose mostly 38.3 µM), most hits filed as inhibitors | 200,000 tested, 0.28% active; further: nearly all actives have a fitted effect of over 60% in size
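Compound is pinned into ATP-containing buffer (10 uM ATP, imidazole pH 7.2, 7 mM MgCl2). Kinase-Glo luciferase reagent is then added. Light output is recorded following an 8-min room-temperature incubation.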
NPC1 promoter act – activators of NPC1 promoter. Huh7 NPC1 promoter luciferase reporter, 24 h. Potency, µM (series often up to 9.22 µM), actives largely listed as activators. 320,000 tested, 2.4% active. AID 485313; further: nearly all actives have a fitted effect of over 60% in size
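Luminescence read-out of NPC1 promoter-driven luciferase in stably transfected Huh7 cells; compounds delivered in DMSO and left 24 h at 37C, 5% CO2, qHTS titration format.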
ELG1 genotoxic – inducers of genotoxicity in HEK293T ELG1-luciferase cells; HEK293T ELG1-luciferase reporter, luminescence, 16 h; Potency, µM (titrated, usually from 46 µM), usual class: activators; 330,000 tested, 1.3% active; AID 504466; further: nearly all actives have a fitted effect of over 60% in size
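ELG1-luciferase HEK293T cells, 2,000/well; compound pinned in; 16 hr, 37 °C, 5% CO2; ONE-Glo, 30 min RT; luminescence on CCD imager.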
SMN2 splice up – increases expression of the SMN2 splice variant | HEK293 SMN2-luciferase splicing reporter, luminescence, 30-36 h | Potency, µM (highest dose often 46.1 µM), most hits filed as activators | 210,000 tested, 2.8% active | AID 1458; further: nearly all actives have a fitted effect of over 55% in size
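qHTS luciferase splicing reporter: luminescence rises when SMN2 exon 7 is included in transfected HEK293 cells. Compound exposure lasted 30-36 h at 37C, with 4.5 mM final sodium butyrate as control, followed by a ONE-Glo read.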
Hits are given with their value; 0 = inactive; ? = inconclusive; - = not tested or not shown; [ ] = remark or other dose. A selection: hits, their analogues and other compounds. The true share with any hit is near 7.4%. The call rests on the fitted dose curve; in most records, active means well fitted curve in the direction sought with a large enough effect; inconclusive means small, poorly fitted or top-dose-only effect, or another doubt; inactive means no such curve, though single readings can be large; an effect the other way counts as inactive or inconclusive.

SMILES	Rab9 prom act	FLuc modulator	Luc counter	NPC1 promoter act	ELG1 genotoxic	SMN2 splice up
CCC(C)c1ccc(O)c(NC(=O)c2ncn[nH]2)c1 (centres undefined)	0	?	0	0	0	0
Cc1cc(CN2CCCC(C(=O)Nc3ccc(-c4nc5ccccc5[nH]4)cc3)C2)n[nH]1 (centres undefined)	?	15µM	-	?	0	-
Cc1cc(C(=O)Nc2nnc(C(F)(F)F)s2)cs1	?	12µM	-	?	0	-
CN1C(=O)S/C(=C/c2ccc(OCc3cccc(C(=O)O)c3)cc2)C1=O	0.282µM	2.69µM	-	0.398µM	?	-
CCN(C(=O)CCN1C(=O)/C(=C/c2ccccc2)SC1=S)C1CCS(=O)(=O)C1 (centres undefined)	0	23.9µM	-	0	0	-
Oc1ccccc1/C=N/NC1=NCCCCC1	2.24µM	13.5µM	0	1.41µM	?	12.6µM
COc1cccc(CNC(=O)c2cccc(Br)c2)c1	0	0	0	0	0	0
CCOc1ccc(NC(=O)CN(c2ccc(OC)cc2)S(C)(=O)=O)cc1	0	21.3µM	0	?	16.4µM	0
O=C(NC1C2CCCC1CN(C1CC1)C2)c1ccc(Cl)cc1 (centres undefined)	0	0	-	0	0	-
Cc1ccc(OCC(=O)Nc2cccc(-c3nc4ccccc4s3)c2)cc1	-	9.53µM	-	-	-	-
CCCn1nnc(NC(=O)Cc2ccccc2)n1	0	0	0	0	0	0
CN(C)c1ccc(NC(=O)Cn2cc3c(n2)CCCC3)cc1	0	19µM	0	0	?	0
CCOC(=O)/C(C(C)=O)=C1/OC(=O)c2ccccc21	0	0	0	0	0	0
O=C(OCc1cccc(F)c1)c1cc2ccccc2cc1O	0	0	-	0	0	-
CN1/C(=C\C=N\O)C(C)(C)c2ccccc21	0	0	0	0	0	0
CSc1cnc2c(=O)n(C)c(=O)[nH]c2n1	0	0	0	0	0	0
Cc1cc(NC(=O)c2cccs2)n(-c2ccccc2)n1	0	0	0	0	0	0
O=C(/C=C/c1cccs1)Nc1ccncc1	0	13.5µM	0	0	0	0
COc1ccc(C)cc1NC(=O)Nc1ccc2c(c1)CCC2	0	9.5µM	-	0	0	-
COc1ccccc1NC(=O)COC(=O)C1C2CC3OC(=O)C1C3C2 (centres undefined)	0	15.1µM	-	0	0	-
O=C(/C=C/c1ccc2c(c1)OCO2)c1ccc[nH]1	?	2.1µM	0	3.2µM	?	16µM
CN(CCCN1CCCCC1)C(=O)c1cc(COc2ccc(F)cc2F)on1	0	0	-	0	0	-
Cc1cccc(-n2c(C)nc3cc(C(=O)NCc4ccc5c(c4)OCO5)ccc32)c1	0	0	0	0	0	0
CN(CC(=O)Nc1ccc(F)c(F)c1F)C(=O)C1CCCO1 (centres undefined)	0	0	-	0	0	-
Cc1ccc(NC(=O)c2cc3ccccc3oc2=N)cc1	0.71µM	0.19µM	-	0.45µM	?	-
SMILES	Rab9 prom act	FLuc modulator	Luc counter	NPC1 promoter act	ELG1 genotoxic	SMN2 splice up
O=S1(=O)C=C(Sc2nc3ccccc3s2)c2ccccc21	0	2.7µM	0	0	0	0
O=c1[nH]c(-c2cccnc2)nc2sc(-c3ccccc3)cc12	0	4.8µM	0	0	?	0
CCc1ccc(NC(=O)c2n[nH]c(=O)c3ccccc23)cc1	2.5µM	?	-	3.2µM	?	-
CCOc1ccccc1N1CC(c2nc3ccccc3n2CCCOc2ccc(OC)cc2)CC1=O (centres undefined)	-	13µM	-	-	-	?
Cc1nc2oc3ccc(F)cc3c(=O)c2cc1C(=O)NC(C)(C)C	0	?	0	0	?	?
N#C/C(=C\c1ccccc1)C(=O)NC1CC1	0	?	-	0	0	-
Cc1cccc2cc(-c3nc4ccc(C(=O)O)cc4[nH]3)c(=O)oc12	?	0.43µM	-	?	?	-
COc1cccc(C(=O)NC(=O)Nc2cc(C)[nH]n2)c1	1.6µM	9.5µM	-	2µM	?	-
Cn1c(CCN2CCN(c3ccccc3)CC2)nc2cc(NC(=O)c3ccco3)ccc21	4.47µM	0	0	0	0	0
CC(=O)NCCc1nc2cc(NC(=O)c3ccc([N+](=O)[O-])cc3)ccc2n1C	?	15.1µM	-	?	0	-
O=C(N/N=C/c1ccc(Br)cc1)c1ccc(Br)o1	3.2µM	4.3µM	0	?	?	11µM

Bioassay records as filed in PubChem BioAssay.
